Assay outcomes from PubChem BioAssay.
Marburg entry = qHTS for Inhibitors of binding or entry into cells for Marburg Virus | Potency, µM (doses to about 49.2 µM), for the others: at the top dose activity change, negative = inhibition, usual class: inhibitors | 6.5% of 18,000 active | Marburg virus pseudotype entry/binding inhibition, cell-based
Lassa entry = qHTS for Inhibitors of binding or entry into cells for Lassa Virus; Lassa virus pseudotyped entry inhibition, cell-based qHTS; Potency, µM (series often up to 49.2 µM), inactives show top-dose activity change, negative = inhibition, hits mostly inhibitors; 4.1% of 18,000 active; AID 720533, 2013
Active calls of the source: *; ? = inconclusive; . = no result given; ! = not confirmed by another sample; [ ] = another dose, or the depositor's remark. Most compounds without a hit are left out; they make up all but 8% or so of the library. Calls follow the shape of the full dose curve; tested in HEK293 cells. % is scaled to controls: 0 for no effect and ±100 for the full control effect; potency is read from the fitted curve at half-maximal effect.

SMILES | Marburg entry | Lassa entry
CC(=O)OC[C@H]1O[C@H](CC=NO[C@@H](C)c2cn([C@H](CO)Cc3ccccc3)nn2)C=C[C@@H]1OC(C)=O | 34%[8.59 µM] | .
CN1CCCC(n2nc(Cc3ccc(Cl)cc3)c3ccccc3c2=O)CC1 (stereo not given) | 7.9µM* | ?
CC(Oc1cc(-n2cnc3ccc(OCC4CCN(C)CC4)cc32)sc1C(N)=O)c1ccccc1Cl (stereo not given) | 0.63µM* | .
N#Cc1cccc(Nc2nccc(-c3cnn4ncccc34)n2)c1 | 0.025µM* | .
CCCN(C/C=C/I)C1CCc2cccc(O)c2C1 (stereo not given) | ? | 8%
COc1ccccc1C1CN(CCNC(=O)c2ccccc2Cl)Cc2ccccc2O1 (stereo not given) | 5% | -2%
COC(=O)C[C@H]1c2ccccc2[C@@H]2C(=C[C@@H](C)[C@H]3C(=O)NC(=O)[C@H]32)N1C(=O)OC | 3%[8.59 µM] | -6%[8.59 µM]
CN1CC(CNC(=O)OCc2ccccc2)CC2c3cccc4c3c(cn4C)CC21 (stereo not given) | 10µM* | ?
O=[N+]([O-])c1ccc(O)c([N+](=O)[O-])c1 | 21% | 0%
Oc1ccc2c3c1O[C@H]1[C@H](O)CC[C@@]4(O)[C@@H](C2)N(CC2CC2)CC[C@]314 | -15% | 1%
CCN(CC)CCCCNc1ncc2cc(-c3cc(OC)cc(OC)c3)c(NC(=O)NC(C)(C)C)nc2n1 | 1.1µM* | 13µM*
CN(C)CC/C=C1\c2ccccc2COc2ccccc21 | 10µM* | -16%
Cc1c(-c2ccc(Cl)cc2)noc1C1CCN(CCc2ccccc2)CC1 | ? | 0%
CC1=CC[C@@H](C)O[C@@]2(C1)C(=O)Nc1cccc(Br)c12 | -15%[8.59 µM] | 60%[8.59 µM]
Cc1cc(-c2ccc(N=Nc3ccc4c(S(=O)(=O)O)cc(S(=O)(=O)O)c(N)c4c3O)c(C)c2)ccc1N=Nc1ccc2c(S(=O)(=O)O)cc(S(=O)(=O)O)c(N)c2c1O | -21% | ?
CC(C)[C@H](CO)Nc1nc(Nc2cccc(Cl)c2)c2ncn(C(C)C)c2n1 | -11% | 28µM*
O=C(O)c1[nH]n(-c2ccc(S(=O)(=O)O)cc2)c(=O)c1N=Nc1ccc(S(=O)(=O)O)cc1 | ? | 4µM*
COC1C[C@@H](O[C@@H]2C(C)C(=O)OC(C)C(C)[C@H](OC(C)=O)C(C)C(=O)[C@@]3(CO3)CC(C)C(OC3OC(C)CC(N(C)C)[C@H]3OC(C)=O)C2C)OC(C)[C@@H]1OC(C)=O (stereo not given in full) | -1% | 4%
COCC1=C2c3ccccc3[C@H](C[N+](=O)[O-])C(C(=O)OC)(C(=O)OC)C[C@@H]2n2c(=O)n(-c3ccccc3)c(=O)n2C1 | -15% | 7.1µM*!
CN(Cc1cnc2nc(N)nc(N)c2n1)c1ccc(C(=O)N[C@@H](CCC(=O)O)C(=O)O)cc1 | 15% | 0%
CCN1C(=O)NC(CCc2ccccc2)C(C(C)=O)=C1C (stereo not given) | -9%[8.59 µM] | -12%[8.59 µM]
Clc1ccc(C(OCCN2CCCCC2)c2ccccc2)cc1 (stereo not given) | 13µM* | ?
CC(=O)N[C@@H](CC(C)C)C(=O)N[C@@H](CC(C)C)C(=O)N[C@H](C=O)CCCN=C(N)N | 0.11µM* | 11%
COc1ccc([C@]23Cc4cc(OC)c(OC)cc4[C@H](O2)c2c(cc(C)n(Cc4ccccc4)c2=O)O3)cc1 | 40%[8.59 µM] | 40%[8.59 µM]
CC1=C(O)C(=O)[C@H]2O[C@@H]2C1=O | 3% | 11µM*
SMILES | Marburg entry | Lassa entry
COc1cc(C(=O)OCCCN2CCCN(CCCOC(=O)c3cc(OC)c(OC)c(OC)c3)CC2)cc(OC)c1OC | 7.1µM* | ?
CN(C/C=C/c1ccccc1)Cc1cccc2ccccc12 | 3% | -16%[17.8 µM]
Cc1cccc(Nc2ncc(-c3ccccc3)o2)c1 | -19% | .
Cc1cc(CNC(=O)c2cnn(-c3nccc(-c4ccc5c(c4)OCO5)n3)c2C2CC2)on1 | 5% | -4%
O=C1[C@H]2[C@@H]3[C@@H](O)[C@H](O)CC(=NOCc4ccccc4)[C@H]3CC[C@H]2C(=O)N1C1CCCCC1 | -25%[8.59 µM] | 1%[8.59 µM]
CCCCOC(=O)c1ccc(N)cc1 | 5% | ?
C[C@H]1CC[C@H]2C(=O)N(Cc3ccc(Cl)cc3)C[C@H](O)CN2[C@H]1c1ccc(Br)cc1 | -2%[8.59 µM] | 10%[8.59 µM]
Nc1ncn([C@@H]2O[C@H](CO)[C@@H](O)[C@H]2O)c(=O)n1 | ? | 6.3µM*
Nc1ccn([C@@H]2O[C@H](CO)[C@@H](OP(=O)(O)O)[C@H]2O)c(=O)n1 | 3% | 6%
COC(=O)C(C(C)=O)[C@@H](NC(=O)OC(C)(C)C)c1ccccc1 (stereo not given in full) | -7%[8.59 µM] | -20%[8.59 µM]
CCCCCC(=O)CC[C@@H]1[C@@H](C/C=C\CCCC(=O)O)[C@@H](O)C[C@H]1O | 4% | -14%
COP(=S)(OC)Oc1ccc(S(N)(=O)=O)cc1 | -5% | -18%
C=COCCN1C=C(C(=O)OCC)C(c2ccccc2)NC1=O (stereo not given) | 10%[8.59 µM] | 18%[8.59 µM]
CC(=O)OC[C@H]1O[C@H](CC=NO[C@H](C)c2cn([C@@H]3COC[C@@H]3O)nn2)C=C[C@@H]1OC(C)=O | -12%[8.59 µM] | -3%[8.59 µM]
O=C(C=Cc1ccccc1)Nc1cccc(C(=O)NC2CC2)c1 | 115% | 43%
CC(C)/C(O)=C1/C(=O)OC(c2ccoc2)[C@@]2(C)C(O)C(O)[C@@]34OC5(C)OC67CC(C)(C(O)[C@@]6(O)C(O)[C@@]3(O5)C12)C(CC(=O)O)[C@@]74C (stereo not given in full) | -3% | -3%
C=C(C)[C@H]1O[C@H]2CC[C@@]3(C)[C@@](O)(CC[C@H]4[C@@H]5OC(C)(C)[C@H]6C[C@@H]7C(=C)Cc8c(Cl)cc9[nH]c(c5c9c8[C@@]76O)[C@@]43C)[C@]23O[C@@H]3[C@H]1O | ? | 25µM*
COCCNc1nc(-c2ccccc2C)nc2ccccc12 | -1% | -2%
CC(O)C(C)OC(=O)[C@@H]1C[C@@H]2c3cccc4c3c(cn4C(C)C)C[C@H]2N(C)C1 (stereo not given in full) | 13% | ?
O=C(NC(CC1=CCCCC1)c1ccc2c(c1)OCO2)C(F)(F)F (stereo not given) | 47%[8.59 µM] | 27%[8.59 µM]
CC(=O)OC[C@H]1O[C@H](CC=NOCC[C@@H]2C=C[C@@H](OC(C)=O)[C@@H](COC(C)=O)O2)C=C[C@@H]1OC(C)=O | 10%[8.59 µM] | -1%[8.59 µM]
CC(C)C[C@H]1COc2c(Cl)cccc2S(=O)(=O)N1Cc1ccc(F)cc1 | 3% | 13%
CO[C@H]1C[C@H](O[C@H]2[C@H](C)O[C@@H](O[C@@H]3/C(C)=C/C[C@@H]4C[C@@H](C[C@]5(C=C[C@H](C)[C@@H](C6CCCCC6)O5)O4)OC(=O)[C@@H]4C=C(C)[C@@H](O)[C@H]5OC/C(=C\C=C\[C@@H]3C)[C@]54O)C[C@@H]2OC)O[C@@H](C)[C@@H]1O | 8.9µM* | 10µM*
O=[N+]([O-])c1ccc(-c2nc(-c3ccc(F)cc3)c(-c3ccncc3)[nH]2)cc1 | 11µM* | -16%
COC(=O)[C@H]1C[C@@]2(CC=C(C)C)C(=O)[C@@](CC=C(C)C)(C(=O)C(C(=O)c3ccccc3)=C2OC)C1(C)C | -31%[8.59 µM] | -3%[8.59 µM]
SMILES | Marburg entry | Lassa entry
CNC(=O)[C@@H]1C[C@H](NC2CCCCCCC2)CN1Cc1cccc(OC)c1OC | ? | -19%
COc1cccc(O)c1O | 13µM* | ?
C=CCN1C(=O)[C@]2(O[C@H](C)CC3=CCCC32)c2c(Br)cccc21 (stereo not given in full) | 2%[8.59 µM] | 47%[8.59 µM]
C=CC[C@H]1C(=O)N2[C@@H](C[C@@H](C)[C@@H]2c2ccccc2)[C@@H](CC=C)C(=O)N2[C@H]1C[C@@H](C)[C@@H]2c1ccccc1 | ? | 31%[8.59 µM]
COc1ccc(CN2CCN(C(c3ccc(F)cc3)c3ccc(F)cc3)CC2)c(OC)c1OC | 10µM* | 22µM*
CCOC(=O)NN=C1C[C@@H](O)[C@@H](O)[C@@H]2[C@H]3C(=O)N(c4ccc(F)cc4F)C(=O)[C@@H]3CC[C@H]12 | -21%[8.59 µM] | 9%[8.59 µM]
COc1ccc(O[C@H]2C=C[C@@H](c3ccccc3)O[C@H]2COC(=O)CCC(C)=NO[C@@H]2O[C@H](COC(C)=O)[C@@H](OC(C)=O)[C@H](OC(C)=O)[C@@H]2OC(C)=O)cc1 | -23%[8.59 µM] | 7%[8.59 µM]
COc1ccc2c(c1OC)CN1CCc3cc4c(cc3C1C2)OCO4 (stereo not given) | 2%[17.8 µM] | 6%[17.8 µM]
COc1ccc2c(c[n+](C)c3c4cc5c(cc4ccc23)OCO5)c1OC | 4.5µM* | 10µM*
